# Laboratory results taken from PubChem BioAssay (EPA / NIEHS).
# Where “and” joins values, the source holds several entries; their conditions need not be identical. Equal entries are not always repeated. Inconclusive results are not listed. Calls of active or inactive are those of the source. Rule for the calls: active = hit-call score of the fitted dose curve at least 0.9, where 1 is the maximum; inconclusive = response in the unintended direction; inactive = score below 0.9.
# How the values were obtained:
# [1] = molecular target: human Neurokinin, NK2 Receptor, TACR2 (gene 6865) (UniProt P21452); assay: NVS_GPCR_hNK2: NovaScreen (NVS) G Protein-Coupled Receptor Assay for human Neurokinin, NK2 Receptor (AID 2283278);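 note: actives reduce bound radioligand signal relative to DMSO baseline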
# Outline: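 CHO-derived membrane protein, radioligand displacement, filter scintillation read at 4 h post-dose. Single-point 25 uM in duplicate, then concentration series for actives; DMSO as negative control.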
# [2] = molecular target: human Adrenergic, Beta 1 Receptor (Adrb1), ADRB1 (gene 153) (UniProt P08588); assay: NVS_GPCR_hAdrb1: NovaScreen (NVS) G Protein-Coupled Receptor Assay for human Adrenergic, Beta 1 Receptor (Adrb1) (AID 2283258)
# Outline: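 Membranes/protein extracted from human neuroepithelioma cells, radioligand competition binding read by filtration and scintillation 2 h post-dose. Single 25 uM duplicate screen, then concentration-response follow-up; DMSO as negative control.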
# [3] = molecular target: human Adrenergic, Alpha 2c Receptor (Adra2C), ADRA2C (gene 152) (UniProt P18825); assay: NVS_GPCR_hAdra2C: NovaScreen (NVS) G Protein-Coupled Receptor Assay for human Adrenergic, Alpha 2c Receptor (Adra2C) (AID 2283259)
# Outline: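 Screened first in duplicate at 25 uM, with actives then run as concentration series. Membranes from Sf9 cells were exposed for 1 h, and displacement of radioligand was counted after filtration, using DMSO as baseline.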
# [4] = molecular target: Beta-2 adrenergic receptor (Homo sapiens) (UniProt P07550); assay: NVS_GPCR_hAdrb2: NovaScreen (NVS) G Protein-Coupled Receptor Assay for human Adrenergic, Beta 2 Receptor (Adrb2) (AID 2283261)
# Outline: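 Compounds screened in duplicate at 25 uM, then actives in concentration series. Human beta-2 receptor from CHO material, cell-free; radioligand displacement after 1 h measured by filtration and scintillation against DMSO baseline.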
# [5] = molecular target: human Dopamine Receptor D2 (DRD2), DRD2 (gene 1813) (UniProt P14416); assay: NVS_GPCR_hDRD2s: NovaScreen (NVS) G Protein-Coupled Receptor Assay for human Dopamine Receptor D2 (DRD2) (AID 2283266)
# Outline: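 Test compound (25 uM, duplicate in the primary screen; concentration series at follow-up) competed with radioligand for human DRD2 in CHO-derived membrane protein. Filter-based scintillation counting was done 1.5 hours after dosing, with loss of signal analysed against DMSO.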
# [6] = molecular target: D(1A) dopamine receptor (Homo sapiens) (UniProt P21728); assay: NVS_GPCR_hDRD1: NovaScreen (NVS) G Protein-Coupled Receptor Assay for human Dopamine Receptor D1 (DRD1) (AID 2283269)
# Outline: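 Cell-free radioligand binding to human DRD1 from HEK293 membranes, read 1 h after dosing by filter-based scintillation counting. Loss of signal versus DMSO baseline marks displacement. Primary screen at 25 uM single concentration in duplicate; actives followed up in concentration series.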
# [7] = molecular target: Muscarinic acetylcholine receptor M1 (Homo sapiens) (UniProt P11229); assay: NVS_GPCR_hM1: NovaScreen (NVS) G Protein-Coupled Receptor Assay for human Muscarinic, M1 Receptor (AID 2283270)
# Outline: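 Actives from a duplicate 25 uM single-point screen were retested in concentration series. Binding measured as displacement of a radioligand from CHO-derived receptor preparation, 1 h incubation, filtration and scintillation counting, analysed as signal loss against DMSO.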
# [8] = molecular target: human Leukotriene B4 Receptor 1 (LTB4-BLT1), LTB4R (gene 1241) (UniProt Q15722); assay: NVS_GPCR_hLTB4_BLT1: NovaScreen (NVS) G Protein-Coupled Receptor Assay for human Leukotriene B4 Receptor 1 (LTB4-BLT1) (AID 2283271)
# Outline: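 Cell-free human neutrophil receptor preparation, 1 h exposure, radioligand binding read by filter scintillation counting. Single 25 uM duplicate screen, then concentration series topping at 50 uM; binding loss scored against DMSO baseline.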
# [9] = molecular target: Muscarinic acetylcholine receptor M3 (Homo sapiens) (UniProt P20309); assay: NVS_GPCR_hM3: NovaScreen (NVS) G Protein-Coupled Receptor Assay for human Muscarinic, M3 Receptor (AID 2283272)
# Outline: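 Radioligand displacement binding on human M3 receptor in CHO-derived membranes, 1 h incubation, filter-based scintillation counting. Primary screen in duplicate at 25 uM; actives followed up in concentration series; loss of signal versus DMSO.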
# [10] = molecular target: Muscarinic acetylcholine receptor M2 (Homo sapiens) (UniProt P08172); assay: NVS_GPCR_hM2: NovaScreen (NVS) G Protein-Coupled Receptor Assay for human Muscarinic, M2 Receptor (AID 2283273)
# Outline: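 Filter-based radiodetection read bound radioligand 1 h after dosing CHO-derived membrane protein. Single-concentration duplicates (25 uM) first, then concentration-response for actives; signal loss versus DMSO scored.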
# [11] = molecular target: human Muscarinic, M4 Receptor, CHRM4 (gene 1132) (UniProt P08173); assay: NVS_GPCR_hM4: NovaScreen (NVS) G Protein-Coupled Receptor Assay for human Muscarinic, M4 Receptor (AID 2283274)
# Outline: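 Filter-based scintillation counting of radioligand bound to CHO-expressed human M4 preparations after 1 h; loss of signal fitted versus DMSO. Initial duplicate testing at 25 uM, concentration-response follow-up for actives.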
# [12] = molecular target: human Adrenergic, Alpha 2A Receptor (Adra2A), ADRA2A (gene 150) (UniProt P08913); assay: NVS_GPCR_hAdra2A: NovaScreen (NVS) G Protein-Coupled Receptor Assay for human Adrenergic, Alpha 2A Receptor (Adra2A) (AID 2283257)
# Outline: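 Displacement of a specific radioligand from HT29 membrane protein was counted by filter scintillation after 1 h. Compounds were screened in duplicate at 25 uM, and actives were retested in concentration series. Fitting was positive-direction against DMSO.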
# [13] = molecular target: Type-1 angiotensin II receptor (Homo sapiens) (UniProt P30556); assay: NVS_GPCR_hAT1: NovaScreen (NVS) G Protein-Coupled Receptor Assay for human Angiotensin II receptor type 1 (AT1) (AID 2283263)
# Outline: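 Hits from a 25 uM duplicate screen (threshold e.g. 30% inhibition) were run in concentration-response with 50 uM top concentration. Displacement of specific radioligand from KAN-TS membrane preparations measured after 3 h by filter scintillation, DMSO as baseline.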
# [14] = molecular target: human Endothelin Receptor Type A (ETA), EDNRA (gene 1909) (UniProt P25101); assay: NVS_GPCR_hETA: NovaScreen (NVS) G Protein-Coupled Receptor Assay for human Endothelin Receptor Type A (ETA) (AID 2283265)
# Outline: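 Binding of radioligand to membrane protein extracted from SH-SY5Y cells was read by filtration and scintillation after 3 h. Compounds were screened at 25 uM in duplicate, with hits followed up in singleton concentration series to 50 uM.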
# [15] = molecular target: human Histamine 1 Receptor (H1), HRH1 (gene 3269) (UniProt P35367); assay: NVS_GPCR_hH1: NovaScreen (NVS) G Protein-Coupled Receptor Assay for human Histamine 1 Receptor (H1) (AID 2283268)
# Outline: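 Filter-based scintillation detection of radioligand binding to human H1, 1 h incubation; chemicals screened in duplicate at 25 uM, then concentration-response; signal loss relative to DMSO taken as activity.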
# [16] = molecular target: human Neuropeptide Receptor Y1 (NPY1), NPY1R (gene 4886) (UniProt P25929); assay: NVS_GPCR_hNPY1: NovaScreen (NVS) G Protein-Coupled Receptor Assay for human Neuropeptide Receptor Y1 (NPY1) (AID 2283276)
# Outline: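 Displacement of specific radioligand from NPY1 receptor of SK-N-MC origin, read by filtration and scintillation after 1 h. Compounds first tested at 25 uM in duplicate, then actives in concentration series; signal loss relative to DMSO.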
# [17] = molecular target: human Dopamine Receptor D4.4 (DRD4.4), DRD4 (gene 1815) (UniProt P21917); assay: NVS_GPCR_hDRD4.4: NovaScreen (NVS) G Protein-Coupled Receptor Assay for human Dopamine Receptor D4.4 (DRD4.4) (AID 2283264)
# Outline: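 Filter-binding assay with a tritiated or iodinated ligand, cell-free receptor prepared from CHO, 1 hour. Loss of bound radioactivity versus DMSO; single 25 uM duplicate screen, then concentration-response for actives.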
# [18] = molecular target: human Adrenergic, Beta 3 Receptor (Adrb3), ADRB3 (gene 155) (UniProt P13945); assay: NVS_GPCR_hAdrb3: NovaScreen (NVS) G Protein-Coupled Receptor Assay for human Adrenergic, Beta 3 Receptor (Adrb3) (AID 2283262)
# Outline: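 A cell-free filter binding assay read by scintillation counting, with displacement of a specific radioligand measured after 1 hour. The receptor source was SK-N-MC extracts (cells pretreated with isoproterenol and 8-bromo-cAMP). Compounds were first tested at 25 uM in duplicate and then in concentration series.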
# [19] = molecular target: Neuropeptide Y receptor type 2 (Homo sapiens) (UniProt P49146); assay: NVS_GPCR_hNPY2: NovaScreen (NVS) G Protein-Coupled Receptor Assay for human Neuropeptide Receptor Y2 (NPY2) (AID 2283277)
# Outline: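 Chemicals were first tested in duplicate at 25 uM, then actives in singleton concentration series to 50 uM. Tracer binding to SK-N-MC-derived protein measured cell-free after 1 h via filter scintillation; signal loss relative to DMSO.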
# [20] = molecular target: human Endothelin Receptor Type B (ETB), EDNRB (gene 1910) (UniProt P24530); assay: NVS_GPCR_hETB: NovaScreen (NVS) G Protein-Coupled Receptor Assay for human Endothelin Receptor Type B (ETB) (AID 2283267)
# Outline: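 Filter-based scintillation readout of radioligand displacement, 4 h, using membranes from human astrocytoma cells. Actives from a 25 uM duplicate screen were retested in concentration-response (top 50 uM) relative to DMSO baseline.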
# human Muscarinic, M4 Receptor, CHRM4 (gene 1132), sequence (P08173 whole entry, looked up): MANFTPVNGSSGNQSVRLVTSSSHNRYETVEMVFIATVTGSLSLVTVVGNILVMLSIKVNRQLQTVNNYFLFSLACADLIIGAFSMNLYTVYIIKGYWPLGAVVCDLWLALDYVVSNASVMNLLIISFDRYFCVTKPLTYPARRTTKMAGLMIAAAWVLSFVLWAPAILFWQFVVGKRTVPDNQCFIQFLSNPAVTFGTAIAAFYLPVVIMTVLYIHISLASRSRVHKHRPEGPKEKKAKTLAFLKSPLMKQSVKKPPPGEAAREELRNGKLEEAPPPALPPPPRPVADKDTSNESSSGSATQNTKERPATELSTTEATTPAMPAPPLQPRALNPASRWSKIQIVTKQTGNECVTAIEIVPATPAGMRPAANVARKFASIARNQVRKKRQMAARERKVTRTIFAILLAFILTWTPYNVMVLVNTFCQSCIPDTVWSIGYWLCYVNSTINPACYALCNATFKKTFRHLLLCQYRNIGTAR
# human Histamine 1 Receptor (H1), HRH1 (gene 3269), sequence (P35367 whole entry, looked up): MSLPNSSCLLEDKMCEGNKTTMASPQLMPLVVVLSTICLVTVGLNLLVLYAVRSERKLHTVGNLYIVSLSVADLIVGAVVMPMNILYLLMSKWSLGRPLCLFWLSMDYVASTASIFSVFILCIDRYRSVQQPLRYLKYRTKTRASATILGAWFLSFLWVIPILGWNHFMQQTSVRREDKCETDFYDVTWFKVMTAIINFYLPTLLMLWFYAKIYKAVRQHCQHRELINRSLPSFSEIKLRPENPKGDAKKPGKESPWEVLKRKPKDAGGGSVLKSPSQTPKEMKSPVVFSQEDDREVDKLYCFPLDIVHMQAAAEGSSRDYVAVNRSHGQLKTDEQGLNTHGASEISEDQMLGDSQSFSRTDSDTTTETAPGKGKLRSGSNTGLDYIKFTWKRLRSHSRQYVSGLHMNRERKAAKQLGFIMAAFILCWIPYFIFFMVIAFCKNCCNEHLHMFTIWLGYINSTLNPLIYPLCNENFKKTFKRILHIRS
# Beta-2 adrenergic receptor (Homo sapiens), sequence (P07550 whole entry, looked up): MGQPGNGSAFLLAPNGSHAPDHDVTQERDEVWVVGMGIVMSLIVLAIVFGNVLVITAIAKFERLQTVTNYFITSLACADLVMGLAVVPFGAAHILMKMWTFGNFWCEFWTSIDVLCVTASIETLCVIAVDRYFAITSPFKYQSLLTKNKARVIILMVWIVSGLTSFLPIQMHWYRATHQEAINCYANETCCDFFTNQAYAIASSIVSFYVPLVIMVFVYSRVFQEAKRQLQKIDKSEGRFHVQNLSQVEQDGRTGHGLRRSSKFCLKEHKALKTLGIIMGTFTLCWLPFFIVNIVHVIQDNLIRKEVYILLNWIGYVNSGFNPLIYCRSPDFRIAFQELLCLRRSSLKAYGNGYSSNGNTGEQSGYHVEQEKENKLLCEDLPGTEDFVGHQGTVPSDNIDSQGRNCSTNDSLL
# human Dopamine Receptor D2 (DRD2), DRD2 (gene 1813), sequence (P14416 whole entry, looked up): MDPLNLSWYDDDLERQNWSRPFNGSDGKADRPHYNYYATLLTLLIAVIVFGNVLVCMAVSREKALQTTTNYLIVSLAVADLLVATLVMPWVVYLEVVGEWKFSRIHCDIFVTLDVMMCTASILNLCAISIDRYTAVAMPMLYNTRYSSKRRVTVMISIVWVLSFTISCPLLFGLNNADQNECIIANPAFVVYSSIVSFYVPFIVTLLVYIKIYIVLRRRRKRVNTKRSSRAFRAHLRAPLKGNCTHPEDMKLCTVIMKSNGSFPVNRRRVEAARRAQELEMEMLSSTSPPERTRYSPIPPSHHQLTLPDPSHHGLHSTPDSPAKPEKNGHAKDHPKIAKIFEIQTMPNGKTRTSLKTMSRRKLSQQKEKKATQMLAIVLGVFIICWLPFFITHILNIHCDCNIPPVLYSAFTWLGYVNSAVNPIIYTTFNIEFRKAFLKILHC
# human Leukotriene B4 Receptor 1 (LTB4-BLT1), LTB4R (gene 1241), sequence (Q15722 whole entry, looked up): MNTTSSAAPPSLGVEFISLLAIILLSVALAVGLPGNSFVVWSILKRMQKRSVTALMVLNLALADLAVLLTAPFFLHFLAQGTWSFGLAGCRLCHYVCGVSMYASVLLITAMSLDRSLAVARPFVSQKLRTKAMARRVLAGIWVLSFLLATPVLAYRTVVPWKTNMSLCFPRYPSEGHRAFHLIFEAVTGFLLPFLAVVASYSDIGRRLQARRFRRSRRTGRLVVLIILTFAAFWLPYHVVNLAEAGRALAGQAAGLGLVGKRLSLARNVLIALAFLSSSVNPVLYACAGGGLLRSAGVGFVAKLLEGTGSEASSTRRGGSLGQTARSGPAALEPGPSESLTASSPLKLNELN
# Muscarinic acetylcholine receptor M2 (Homo sapiens), sequence (P08172 whole entry, looked up): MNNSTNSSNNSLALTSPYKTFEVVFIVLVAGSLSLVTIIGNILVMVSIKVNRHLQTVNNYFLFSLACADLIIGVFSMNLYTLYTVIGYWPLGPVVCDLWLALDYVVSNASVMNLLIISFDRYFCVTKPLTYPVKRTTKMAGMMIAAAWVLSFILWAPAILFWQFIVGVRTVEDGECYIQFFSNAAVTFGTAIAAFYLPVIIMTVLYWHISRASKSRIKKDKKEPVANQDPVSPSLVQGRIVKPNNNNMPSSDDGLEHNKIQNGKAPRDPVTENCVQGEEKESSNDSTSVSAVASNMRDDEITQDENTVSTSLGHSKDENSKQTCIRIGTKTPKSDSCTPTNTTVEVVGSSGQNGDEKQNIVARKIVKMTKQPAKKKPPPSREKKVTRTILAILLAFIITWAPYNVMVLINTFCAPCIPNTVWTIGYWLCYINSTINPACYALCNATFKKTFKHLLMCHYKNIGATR
# human Adrenergic, Alpha 2A Receptor (Adra2A), ADRA2A (gene 150), sequence (P08913 whole entry, looked up): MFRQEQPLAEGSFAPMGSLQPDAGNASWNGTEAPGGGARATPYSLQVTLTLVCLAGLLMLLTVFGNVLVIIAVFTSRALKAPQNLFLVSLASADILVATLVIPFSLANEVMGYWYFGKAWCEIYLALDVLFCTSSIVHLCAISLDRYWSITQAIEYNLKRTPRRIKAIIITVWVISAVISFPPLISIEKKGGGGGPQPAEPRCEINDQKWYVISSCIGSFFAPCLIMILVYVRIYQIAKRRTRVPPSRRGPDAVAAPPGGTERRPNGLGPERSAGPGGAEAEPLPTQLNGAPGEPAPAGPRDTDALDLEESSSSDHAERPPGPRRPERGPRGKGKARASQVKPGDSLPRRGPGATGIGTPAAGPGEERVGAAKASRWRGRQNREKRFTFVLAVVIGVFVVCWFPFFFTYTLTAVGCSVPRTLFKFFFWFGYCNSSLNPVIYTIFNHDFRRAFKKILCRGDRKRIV
# human Adrenergic, Alpha 2c Receptor (Adra2C), ADRA2C (gene 152), sequence (P18825 whole entry, looked up): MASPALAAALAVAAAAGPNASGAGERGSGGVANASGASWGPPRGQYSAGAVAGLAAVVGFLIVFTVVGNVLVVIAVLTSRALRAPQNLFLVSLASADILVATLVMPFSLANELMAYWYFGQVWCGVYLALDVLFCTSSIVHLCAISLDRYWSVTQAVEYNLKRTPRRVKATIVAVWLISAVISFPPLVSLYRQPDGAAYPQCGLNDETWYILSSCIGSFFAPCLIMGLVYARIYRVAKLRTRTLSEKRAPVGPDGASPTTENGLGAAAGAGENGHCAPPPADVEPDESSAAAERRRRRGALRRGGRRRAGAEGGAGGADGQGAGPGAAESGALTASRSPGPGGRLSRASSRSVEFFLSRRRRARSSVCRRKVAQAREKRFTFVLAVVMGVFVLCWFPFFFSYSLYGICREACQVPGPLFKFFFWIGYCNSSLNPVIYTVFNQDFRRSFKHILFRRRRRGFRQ
# Muscarinic acetylcholine receptor M3 (Homo sapiens), sequence (P20309 whole entry, looked up): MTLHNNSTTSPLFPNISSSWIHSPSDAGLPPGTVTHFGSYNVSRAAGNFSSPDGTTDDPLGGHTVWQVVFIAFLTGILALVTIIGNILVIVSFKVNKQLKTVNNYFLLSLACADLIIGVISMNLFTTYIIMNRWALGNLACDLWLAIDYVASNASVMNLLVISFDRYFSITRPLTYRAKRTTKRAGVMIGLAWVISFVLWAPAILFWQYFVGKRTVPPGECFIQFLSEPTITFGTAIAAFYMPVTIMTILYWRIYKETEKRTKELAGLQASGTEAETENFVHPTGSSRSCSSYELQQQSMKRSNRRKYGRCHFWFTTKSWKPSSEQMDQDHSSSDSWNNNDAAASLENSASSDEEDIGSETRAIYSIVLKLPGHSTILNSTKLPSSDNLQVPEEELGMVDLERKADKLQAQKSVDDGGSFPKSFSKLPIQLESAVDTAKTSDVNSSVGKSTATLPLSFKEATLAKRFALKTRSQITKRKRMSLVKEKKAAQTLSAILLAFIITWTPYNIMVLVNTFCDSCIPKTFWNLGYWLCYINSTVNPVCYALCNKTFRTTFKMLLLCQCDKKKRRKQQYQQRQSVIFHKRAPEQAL
# human Adrenergic, Beta 1 Receptor (Adrb1), ADRB1 (gene 153), sequence (P08588 whole entry, looked up): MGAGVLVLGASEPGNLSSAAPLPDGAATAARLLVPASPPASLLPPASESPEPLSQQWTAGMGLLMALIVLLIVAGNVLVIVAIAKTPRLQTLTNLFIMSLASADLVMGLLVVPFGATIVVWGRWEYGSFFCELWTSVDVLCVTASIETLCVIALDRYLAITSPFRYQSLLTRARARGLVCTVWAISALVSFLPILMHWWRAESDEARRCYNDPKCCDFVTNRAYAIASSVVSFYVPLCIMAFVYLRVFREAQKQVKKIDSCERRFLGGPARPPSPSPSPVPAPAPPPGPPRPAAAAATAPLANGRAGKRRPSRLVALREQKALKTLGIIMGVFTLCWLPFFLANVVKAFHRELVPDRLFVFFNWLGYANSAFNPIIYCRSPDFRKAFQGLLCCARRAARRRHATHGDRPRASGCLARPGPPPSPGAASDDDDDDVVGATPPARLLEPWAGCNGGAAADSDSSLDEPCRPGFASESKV
compound,measurement,setting,value
CC(=O)S[C@@H]1CC2=CC(=O)CC[C@]2(C)[C@H]2CC[C@@]3(C)[C@@H](CC[C@@]34CCC(=O)O4)[C@H]12,outcome,[1],inactive
Oc1ccc(C(c2ccc(O)cc2)C(Cl)(Cl)Cl)cc1,outcome,[2],inactive
same,AC50,[3],6.88 µM (active)
same,outcome,[4],inactive
same,AC50,[5],25 µM (active)
same,AC50,[6],6.83 µM (active)
same,AC50,[7],6.79 µM (active)
same,outcome,[8],inactive
same,outcome,[9],inactive
same,AC50,[10],4.96 µM (active)
same,AC50,[11],6.62 µM (active)
same,outcome,[1],inactive
C[C@]12CC[C@@H]3c4ccc(O)cc4C[C@@H](CCCCCCCCCS(=O)CCCC(F)(F)C(F)(F)F)[C@H]3[C@@H]1CC[C@@H]2O (some centres undefined),outcome,[9],inactive
N#CSCSc1nc2ccccc2s1,AC50,[12],4.68 µM (active)
same,AC50,[13],9.3 µM (active)
same,AC50,[6],14.8 µM (active) and 16.7 µM (active)
S=C(S)NCCNC(=S)S.[Mn+2].[S-]C([S-])=NCCN=C([S-])[S-].[Zn+2],outcome,[13],inactive
same,outcome,[14],inactive
same,outcome,[5],inactive
same,outcome,[15],inactive
same,outcome,[10],inactive
same,AC50,[1],117 nM (active) and 135 nM (active) and 170 nM (active)
CCCCC(CC)CN1C(=O)C2C3C=CC(C3)C2C1=O (centres undefined),outcome,[4],inactive
same,AC50,[9],8.81 µM (active)
same,outcome,[10],inactive
CCCOC(=O)NCCCN(C)C,outcome,[10],inactive
CCNc1nc(N)nc(Cl)n1,outcome,[15],inactive
Cc1nn(C)c(Oc2ccccc2)c1C=NOCc1ccc(C(=O)OC(C)(C)C)cc1,outcome,[16],inactive
same,outcome,[1],inactive
CCCCOC(=O)C(C)Oc1ccc(Oc2ccc(C(F)(F)F)cn2)cc1 (centres undefined),AC50,[7],12.1 µM (active)
CCOC(=O)C(C)Oc1ccc(Oc2cnc3cc(Cl)ccc3n2)cc1 (centres undefined),outcome,[3],inactive
O=C(c1ccc(O)cc1O)c1ccc(O)cc1O,outcome,[17],inactive
CC(C)(c1ccc(O)cc1)c1ccc(O)cc1,outcome,[2],inactive
same,outcome,[3],inactive
same,outcome,[4],inactive
same,outcome,[18],inactive
same,outcome,[6],inactive
same,outcome,[8],inactive
same,outcome,[19],inactive
CCOC(=O)NCCOc1ccc(Oc2ccccc2)cc1,outcome,[7],inactive
S=C([S-])NCCNC(=S)[S-].[Mn+2],outcome,[5],inactive
same,outcome,[15],inactive
same,AC50,[16],13.3 µM (active)
COCCO,outcome,[13],inactive
CCOC(=O)[C@H](C)Oc1ccc(Oc2nc3ccc(Cl)cc3o2)cc1,outcome,[3],inactive
same,outcome,[7],inactive
C=CCOC(Cn1ccnc1)c1ccc(Cl)cc1Cl (centres undefined),AC50,[12],16.4 µM (active)
same,outcome,[4],inactive
same,AC50,[7],5.47 µM (active)
same,outcome,[8],inactive
same,AC50,[9],5.02 µM (active)
same,AC50,[10],2.67 µM (active)
same,AC50,[11],5.37 µM (active)
COC(=O)c1ccccc1S(=O)(=O)NC(=O)Nc1nc(OC(F)F)cc(OC(F)F)n1,outcome,[4],inactive
O=C(O)C1(C(=O)Nc2ccc(Cl)cc2Cl)CC1,outcome,[8],inactive
N[C@@H](Cc1cc(I)c(Oc2ccc(O)c(I)c2)c(I)c1)C(=O)O,outcome,[1],inactive
CC(C)CCCCCCc1ccc(O)cc1,AC50,[2],38 µM (active)
same,AC50,[6],25 µM (active)
CC1(C)C(C=C(Cl)Cl)C1C(=O)OCc1cccc(Oc2ccccc2)c1 (centres undefined),outcome,[6],inactive
CCOC(=O)C(C)Oc1ccc(Oc2nc3ccc(Cl)cc3o2)cc1 (centres undefined),outcome,[3],inactive
same,AC50,[7],17.2 µM (active)
CC(=O)[C@H]1CC[C@H]2[C@@H]3CCC4=CC(=O)CC[C@]4(C)[C@H]3CC[C@]12C,outcome,[10],inactive
same,outcome,[11],inactive
CCCCCCC(C)OC(=O)COc1nc(F)c(Cl)c(N)c1Cl (centres undefined),outcome,[13],inactive
same,AC50,[6],25 µM (active)
CC(C)(C)[C@@H](O)[C@@H](Cc1ccc(Cl)cc1)n1cncn1,outcome,[1],inactive
CCOC(=O)COc1cc(-n2ncc(C(F)(F)F)c(C)c2=O)c(F)cc1Cl,outcome,[15],inactive
COC(=O)CSc1cc(N=c2sc(=O)n3n2CCCC3)c(F)cc1Cl,outcome,[12],inactive
C#C[C@]1(O)CC[C@H]2[C@@H]3CCC4=CC(=O)CC[C@@H]4[C@H]3CC[C@@]21CC,outcome,[20],inactive
